Screening results from PubChem BioAssay.
A selection: hits, their analogues and other compounds. The true share with any hit is near 0.92%.
MEP2 TOR yeast: alters MEP2-GFP fluorescence in TOR pathway yeast screen; S. cerevisiae MEP2-GFP strain, flow cytometry GFP, 3 h; 100% = DMSO control level; GFP response vs DMSO, % at 10 µM; 330,000 tested, 0.51% active;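 active = GFP response versus DMSO above a set limit, roughly screen mean plus 3 SD, cut at about 180% in these data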;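 also: median GFP fluorescence of the barcode-gated MEP2-GFP cells per well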
RPL19A-GFP yeast: modulators of TOR pathway RPL19A-GFP in S. cerevisiae. S. cerevisiae RPL19A-GFP strain, flow cytometry, 3 h; active compounds read low. percent response vs DMSO, % at 10 µM. 330,000 tested, 0.3% active. AID 2025;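 active = percent response vs DMSO below 50%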;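 also: median channel GFP fluorescence of the barcoded RPL19A-GFP strain; ratio of sample median GFP to plate DMSO average so 100% = DMSO; lower means less RPL19A-GFP as with rapamycin TOR inhibition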
LAP4-GFP MLPCN: modulators of TOR pathway LAP4-GFP in S. cerevisiae; GFP response vs DMSO, % at 10 µM; AID 2023; 320,000 tested, 0.34% active; S. cerevisiae LAP4-GFP multiplex, flow cytometry GFP, 3 h; median GFP as percent of DMSO wells;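 active = GFP response vs DMSO above a set limit, about the screen mean plus 3 SD, cut at about 150% in these data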
CIT2-GFP yeast: alters CIT2-GFP fluorescence in TOR pathway yeast screen; AID 2029; S. cerevisiae CIT2-GFP strain, flow cytometry, 3 h; 100 means same as DMSO wells; GFP response vs DMSO, % at 10 µM; 320,000 tested, 0.065% active;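 active = GFP response relative to DMSO above a set limit, near the screen mean plus 3 SD, cut at about 150% in these data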;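 also: ratio of well median GFP fluorescence to mean of DMSO wells on the plate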
AGP1 TOR yeast: yeast TOR pathway AGP1-GFP modulation; S. cerevisiae AGP1-GFP multiplex flow cytometry, 3 h; GFP as percent of DMSO wells; GFP response vs DMSO, % at 10 µM; 320,000 tested, 0.02% active; AID 2066;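 active = GFP response relative to DMSO above a set limit, near screen average plus 3 SD, cut at about 150% in these data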;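 also: median GFP channel fluorescence of the gated AGP1 strain per well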
LAP4-GFP pick2: second confirmation of modulators of TOR reporter LAP4-GFP in yeast. GFP response vs DMSO, % at 10 µM. S. cerevisiae LAP4-GFP strain, flow cytometry GFP, 3 h. shares compounds with LAP4-GFP MLPCN. 590 tested, 20% active;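 active = GFP signal as percent of the solvent control above about 150%, meaning raised reporter expression, limit read from the data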;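 also: ratio of well median GFP fluorescence to plate DMSO mean so 100% = DMSO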
MEP2 cherry2: reconfirmed MEP2-GFP TOR pathway modulator in yeast | shares compounds with LAP4-GFP MLPCN | S. cerevisiae MEP2-GFP strain, flow cytometry GFP, 3 h | GFP response vs DMSO, % at 10 µM | 590 tested, 10% active | AID 2622;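 active = GFP signal above 150% of the solvent control wells, that is a rise of more than half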;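 also: median channel GFP fluorescence of all gated yeast cells per well; ratio of median GFP to plate DMSO average so 100% = DMSO level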
RPL19A-GFP pick2: second confirmation of modulators of TOR reporter RPL19A-GFP in yeast; shares compounds with LAP4-GFP MLPCN; S. cerevisiae RPL19A-GFP strain, flow cytometry GFP, 3 h; active compounds read low; 100% means same as DMSO wells; GFP response vs DMSO, % at 10 µM; 590 tested, 3% active; AID 2623;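 active = under 65% GFP response relative to DMSO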;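 also: median GFP channel fluorescence per well over the all cells gate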
CIT2-GFP pick2: reconfirmed modulator of CIT2-GFP TOR reporter in yeast; shares compounds with LAP4-GFP MLPCN; S. cerevisiae CIT2-GFP strain, flow cytometry GFP, 3 h; DMSO control wells read 100%; GFP response vs DMSO, % at 10 µM; 590 tested, 8% active;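 active = GFP response vs DMSO above about 150%, limit read from the data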;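 also: median green fluorescence per well over all gated yeast cells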
AGP1-GFP pick2: reconfirmed modulator of AGP1-GFP TOR reporter in yeast. percent response vs DMSO, % at 10 µM. S. cerevisiae AGP1-GFP strain, flow cytometry GFP, 3 h. shares compounds with LAP4-GFP MLPCN. 590 tested, under 10 active;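 active = over 150 percent of DMSO response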;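 also: median GFP channel fluorescence over all cells without mother daughter split; sample median GFP divided by mean DMSO control so 100% equals DMSO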
Yeast autofluor: yeast s288c autofluorescence artifact, counter-screen | shares compounds with LAP4-GFP MLPCN | S. cerevisiae s288c, 520 nm autofluorescence, flow cytometry, 3 h; active compounds read high; zero means same as solvent-only cells | fluorescence change (kMESF span) at 33 µM | 610 tested, under 10 active | AID 2757;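 active = fluorescence span over the dose series, or activity score, above about 33, limit read from the data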
s288c autofl DR: yeast s288c autofluorescence artifact in dose response; shares compounds with LAP4-GFP MLPCN; fluorescence change (span) at 33 µM; 110 tested, under 10 active; S. cerevisiae s288c parental, compound autofluorescence, flow cytometry, 3 h;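 active = fluorescence change span, or the activity score built from it, above 25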
TORC1 bypass gr: compounds blocking wildtype yeast growth but not TORC1 bypass cells | AID 504456 | shares compounds with LAP4-GFP MLPCN | 120 tested, under 10 active | S. cerevisiae BY4741 spot growth rating, 48-72 h; active compounds read low | growth rating (0-3) at 30 µM;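 active = growth rating at most 1 for wild type yeast while the TORC1 bypass strain still grows fully, rated 3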
Numbers without * were called inactive; x = no result shown.

SMILES	MEP2 TOR yeast	RPL19A-GFP yeast	LAP4-GFP MLPCN	CIT2-GFP yeast	AGP1 TOR yeast	Yeast autofluor	others
CC(C)N(C(=O)COC(=O)c1ccc([N+](=O)[O-])cc1)c1ccccc1	97	97	99	96	93	x
CC(=O)Oc1cccc(N2C(=O)c3cccc4c([N+](=O)[O-])ccc(c34)C2=O)c1	227*	112	178*	133	79	6.1	LAP4-GFP pick2=177*;MEP2 cherry2=281*;RPL19A-GFP pick2=114;CIT2-GFP pick2=225*;AGP1-GFP pick2=111
COc1cc(/C=C2/SC(=S)N(Cc3ccccc3)C2=O)ccc1O	109	111	94	109	101	x
O=C1OC(c2ccc(F)cc2)=C/C1=C\c1ccc(O)cc1	108	103	95	105	101	x
Cc1oc(-c2cccc(Cl)c2)nc1CS(=O)(=O)CC(=O)NCCN1CCCC1	94	98	107	111	106	x
O=C1C=C(c2ccc3ncccc3c2)C[C@@H](c2ccc(Cl)cc2)C1	94	93	151*	77	89	x	LAP4-GFP pick2=111;MEP2 cherry2=98;RPL19A-GFP pick2=93;CIT2-GFP pick2=85;AGP1-GFP pick2=97
NS(=O)(=O)c1ccc(CCNC(=O)COC(=O)c2nc(Cl)ccc2Cl)cc1	87	85	84	87	90	x
C#CCOCCOCCOCCNc1nc(N2CCN(C(=O)CCCCCCCCCCNC(=O)Cn3cc(CCCCCN)nn3)CC2)nc(N2CCN(C(=O)CCCCCCCCCCNC(=O)Cn3cc(CCCCCN)nn3)CC2)n1	86	85	152*	73	78	x	LAP4-GFP pick2=114;MEP2 cherry2=131;RPL19A-GFP pick2=95;CIT2-GFP pick2=106;AGP1-GFP pick2=106
CCN(CC)C(=O)Oc1ccnc2cc(Cl)ccc12	123	97	109	96	124	0.1	LAP4-GFP pick2=100;MEP2 cherry2=198*;RPL19A-GFP pick2=105;CIT2-GFP pick2=90;AGP1-GFP pick2=148;s288c autofl DR=0.08;TORC1 bypass gr=3
Cc1cccc(OCC(=O)Nc2nnc(S(=O)(=O)N3CCCCCC3)s2)c1	98	101	102	101	102	x
CCn1cc(C(=O)Nc2ccc(OC)c(S(=O)(=O)N3CCCCC3)c2)c(=O)c2ccc(C)nc21	175*	107	158*	138	113	x	LAP4-GFP pick2=96;MEP2 cherry2=102;RPL19A-GFP pick2=102;CIT2-GFP pick2=97;AGP1-GFP pick2=103
CCOc1cc(/C=N/Nc2ncc(C)c(=O)[nH]2)ccc1O	101	106	84	110	101	x
CC(C)(C)n1nc(-c2ccc(F)cc2)c2c(N)ncnc21	105	48*	178*	51	92	-0.4	LAP4-GFP pick2=137;MEP2 cherry2=136;RPL19A-GFP pick2=48*;CIT2-GFP pick2=61;AGP1-GFP pick2=86;s288c autofl DR=0.29;TORC1 bypass gr=3
COc1cc(CN2CCC(n3nccc3NC(=O)C3CC3)CC2)cc(OC)c1	106	112	85	104	105	x
O=C1C=CC(=O)N1c1cccc(-c2ccccc2)c1	98	65	206*	61	77	1.8
CC(C)NC(=O)c1onc(CSc2ccc(Cl)cc2)c1C(=O)NC(C)C	89	94	127	88	83	x
COc1ccc(N(C(=O)Cc2cccs2)C(C(=O)NC2CCCC2)c2ccncc2)cc1OC (stereo unspecified)	103	102	95	101	101	x
